Screens from PubChem BioAssay.
A selection: hits, their analogues and other compounds. The true share with any hit is near 17%.
TDP1 block: inhibitors of human tyrosyl-DNA phosphodiesterase TDP1 | AID 485290 | 0.28% of 350,000 active | Q9NUW8 | Potency, µM (top dose mostly 130 µM), for the others: at the top dose activity change, negative = inhibition, hits mostly inhibitors | recombinant TDP1, AlphaScreen DNA substrate cleavage; also: % is scaled to controls: 0 for no effect and ±100 for the full control effect; nearly all actives have a fitted effect of over 40% in size
Target sequence (Q9NUW8 whole entry, looked up): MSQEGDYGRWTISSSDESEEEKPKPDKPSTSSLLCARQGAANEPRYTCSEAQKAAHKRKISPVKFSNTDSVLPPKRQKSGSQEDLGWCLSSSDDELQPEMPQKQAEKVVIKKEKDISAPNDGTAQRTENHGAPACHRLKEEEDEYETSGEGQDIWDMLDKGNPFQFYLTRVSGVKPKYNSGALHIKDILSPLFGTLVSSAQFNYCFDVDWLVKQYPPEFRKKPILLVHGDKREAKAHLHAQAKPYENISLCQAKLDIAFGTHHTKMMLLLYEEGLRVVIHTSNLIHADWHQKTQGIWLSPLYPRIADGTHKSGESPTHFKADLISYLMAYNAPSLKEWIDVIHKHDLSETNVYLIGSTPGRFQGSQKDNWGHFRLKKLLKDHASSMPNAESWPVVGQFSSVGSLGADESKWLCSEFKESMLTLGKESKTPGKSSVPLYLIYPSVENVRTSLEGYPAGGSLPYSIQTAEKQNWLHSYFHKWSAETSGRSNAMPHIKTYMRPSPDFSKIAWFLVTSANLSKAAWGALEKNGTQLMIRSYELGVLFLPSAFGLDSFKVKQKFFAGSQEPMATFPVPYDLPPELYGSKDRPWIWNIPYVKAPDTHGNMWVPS
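Here, a 5' biotin and 3' phosphotyrosine-FITC DNA oligonucleotide reports Tdp1 activity: intact substrate bridges AlphaScreen beads, while cleavage leaves a 3' phosphate and drops signal. All incubations at room temperature.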
DT40 TDP1 CPT: growth inhibition of DT40 Tdp1-/-;hTDP1 cells with camptothecin (screen for TDP1 inhibitors) | AID 686979 | Potency, µM (doses to about 46.2 µM), for the others: top-dose activity change, negative = growth inhibition, actives largely listed as inhibitors | 12% of 420,000 active | chicken DT40 Tdp1-/-;hTDP1 cells + 20 nM CPT, ATP luminescence, 48 h; also: % is scaled to controls: 0 for no effect and ±100 for the full control effect; nearly all actives have a fitted effect of over 55% in size
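Cell growth measured by CellTiter-Glo luminescence after a minimum 48 h, 37 C compound exposure with 20 nM CPT in Tdp1-knockout DT40 cells stably expressing hTDP1, seeded 400/well; qHTS titration format.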
ClpP mod: qHTS Assay for Activators of ClpP; ATP-dependent Clp protease proteolytic subunit (Bacillus subtilis (strain 168)), P80244; purified B. subtilis ClpP, FRET peptide cleavage, 20 min; Potency, µM (titrated, usually from 57.5 µM), for the others: top-dose activity change, negative = active; 1.9% of 340,000 active; active = well fitted falling curve with a large enough effect; inconclusive = small, poorly fitted or top-dose-only effect; inactive = no such curve, though single readings can be large or run the other way; also: the source files actives as falling curves though it sought activators and does not explain the sign; nearly all actives have a fitted effect of over 65% in size
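FRET quenching reversal measured ClpP activation: 10 microg/mL B. subtilis ClpP at pH 8 with the FRET-FV decapeptide, read at 430 nm after 320 nm excitation. The 20-min minus 0-min signal was scaled between DMSO/no-enzyme wells and ADEP (5.8 microM final).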
TDP1 cell noCPT: qHTS for Inhibitors of human tyrosyl-DNA phosphodiesterase 1 (TDP1): qHTS in cells in absence of CPT; DT40 Tdp1-/- hTDP1 cells, no CPT, ATP luminescence, 48 h; Potency, µM (highest dose often 46.2 µM), for inactives: at the highest dose activity change, negative = growth inhibition, most hits filed as inhibitors; 15% of 420,000 active; AID 686978, 2013; also: % is scaled to controls: 0 for no effect and ±100 for the full control effect; nearly all actives have a fitted effect of over 55% in size
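Readout: luminescence from CellTiter-Glo after 30 min in the dark at RT. Cells: DT40 Tdp1-/- with stable hTDP1, 400/well. Exposure: compounds alone, ≥48 hr, 37 °C.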
* = called active by the depositor; [ ] = another dose, or the depositor's remark. Unless noted, calls follow the shape of the dose curve; as a rule, active = well fitted curve in the direction sought with a large enough effect; inconclusive = small, poorly fitted or top-dose-only effect, or another doubt; inactive = no such curve, though single readings can be large; an effect the other way counts as inactive or inconclusive. Potency is read from the fitted curve at half-maximal effect.

Results for CCOc1cc(/C=C2/SC(=S)N(CC3CCCO3)C2=O)ccc1O (stereo not given) ?
TDP1 block: 0%; DT40 TDP1 CPT: inconclusive; ClpP mod: 0%; TDP1 cell noCPT: 23µM*

Results for CCOC(=O)c1ccccc1NC(=O)N1CCN2CCCCC2C1 (stereo not given) ?
TDP1 block: -3%; DT40 TDP1 CPT: 21%; ClpP mod: -17%; TDP1 cell noCPT: -2%

Results for C=C(C)C(=O)Nc1cccc(C2=NOC3(C2)C[C@@H](C(N)=O)N(C(=O)C(=C)C)C3)c1 (stereo not given in full) ?
DT40 TDP1 CPT: -3%; ClpP mod: 0%; TDP1 cell noCPT: -10%

How did CCOC(=O)c1c(C)[nH]c(C)c1C(=O)COC(=O)[C@@H]1CCCN1S(=O)(=O)c1ccc(Cl)cc1 do in these assays?
TDP1 block: -1%; DT40 TDP1 CPT: 15µM*; ClpP mod: -1%; TDP1 cell noCPT: 13µM*

Results for O=C(C1c2ccccc2Oc2ccccc21)N1CCN(c2ccc(Cl)cc2)CC1 ?
TDP1 block: 7%; DT40 TDP1 CPT: inconclusive; ClpP mod: -5%; TDP1 cell noCPT: 15µM*

What do the screens show for `CCN1CCN(C(=O)/C=C/c2ccc(C)cc2)CC1`?
TDP1 block: 1%; DT40 TDP1 CPT: -8%; ClpP mod: -1%; TDP1 cell noCPT: 16%

Results for COc1ccc(CCNc2nc(-c3ccccn3)cs2)cc1OC ?
DT40 TDP1 CPT: 16µM*; ClpP mod: -2%; TDP1 cell noCPT: 12µM*

Results for CCC(=O)n1nc(-c2ccc(Cl)cc2)nc1N ?
TDP1 block: 0%; DT40 TDP1 CPT: -11%; ClpP mod: 21%; TDP1 cell noCPT: 2.6µM*

Results for CC(=O)CCc1ccc(OCC(=O)Nc2cccc(S(=O)(=O)N(C)c3ccccc3)c2)cc1 ?
TDP1 block: 0%; DT40 TDP1 CPT: -8%; ClpP mod: 1%; TDP1 cell noCPT: inconclusive

How did Cc1cccc(C(=O)Nc2nc(-c3nnn(-c4cc(F)ccc4F)c3C)ns2)c1 do in these assays?
TDP1 block: 3%; DT40 TDP1 CPT: inconclusive; ClpP mod: -3%; TDP1 cell noCPT: inconclusive

How did Cc1c(Cl)cccc1NC(=O)c1ccc(NC(=O)N2CCSc3ncccc32)cc1 do in these assays?
TDP1 block: 8%; DT40 TDP1 CPT: inconclusive; ClpP mod: inconclusive; TDP1 cell noCPT: inconclusive

How did CCCCNC(=O)O/N=C(\N)CS(=O)(=O)C(C)(C)C do in these assays?
TDP1 block: 5%; DT40 TDP1 CPT: 17%; ClpP mod: -2%; TDP1 cell noCPT: 9%

How did O=C(CSc1nc2ccccc2o1)N1N=C(c2cccs2)CC1c1ccc(F)cc1 (stereo not given) do in these assays?
TDP1 block: 0%; DT40 TDP1 CPT: inconclusive; ClpP mod: 32µM*; TDP1 cell noCPT: inconclusive

Results for COc1ccccc1NC(=O)N1CCCC1C(=O)NCc1ccc(F)cc1 (stereo not given) ?
TDP1 block: 2%; DT40 TDP1 CPT: -1%; ClpP mod: 4%; TDP1 cell noCPT: 4%

Results for Cc1[nH]c(=O)[nH]c(=O)c1S(=O)(=O)N1CCCC(C(=O)NCCC2=CCCCC2)C1 (stereo not given) ?
TDP1 block: 0%; DT40 TDP1 CPT: -4%; TDP1 cell noCPT: -1%

Results for O=C(O)c1cccc(-c2ccc(/C=N/n3cnc4sc5c(c4c3=O)CCCC5)o2)c1 ?
TDP1 block: 18µM*

How did COc1cccc(NC(=O)C(=O)NCCC2CCCCN2S(=O)(=O)c2cccs2)c1 (stereo not given) do in these assays?
TDP1 block: 0%; DT40 TDP1 CPT: inconclusive; ClpP mod: -3%; TDP1 cell noCPT: 16µM*

Results for COc1ccccc1CNC(=O)C1CCC(CNc2c(N3CCC(C)CC3)c(=O)c2=O)CC1 (stereo not given) ?
TDP1 block: 3%; DT40 TDP1 CPT: -30%; ClpP mod: 0%; TDP1 cell noCPT: -21%

How did Cc1cc(C(=O)N2CCCC(N3CCN(c4cccc(C(F)(F)F)c4)CC3)C2)c(C)o1 (stereo not given) do in these assays?
TDP1 block: 8%[56.1 µM]; DT40 TDP1 CPT: 16µM*; ClpP mod: 1%; TDP1 cell noCPT: 12µM*

What do the screens show for `Cn1c(NCCO)nc2c1c(=O)n(Cc1cccc(F)c1)c(=O)n2C`?
DT40 TDP1 CPT: 6%; ClpP mod: 1%; TDP1 cell noCPT: -17%

What do the screens show for `CCCCn1nnnc1C(c1cc2ccccc2o1)N1CCCCC1` (stereo not given)?
DT40 TDP1 CPT: inconclusive; ClpP mod: -2%; TDP1 cell noCPT: inconclusive

How did Nc1ccc2nc(-c3ccc(Cl)cc3)[nH]c2c1 do in these assays?
TDP1 block: 6%; DT40 TDP1 CPT: 2.9µM*; ClpP mod: 5%; TDP1 cell noCPT: 4.6µM*
